PubChem BioAssay

What was measured:
Test in all cases: inhibition of PEG-3 promoter-driven reporter – cell-based, HeLa, luciferase, CREF/GAPDH counter-screen panel, dose response (AID 624167)
PEG-3 [1] = biological target: PEG-3 (UniProt Q6IN02); details: CREF/GAPDH counter-screens; HeLa PEG-Prom luciferase reporter, overnight, run 1, dose range 1, at 100 µM (top of the series) unless noted
PEG-3 [2] = biological target: PEG-3 (UniProt Q6IN02); details: CREF/GAPDH counter-screens; HeLa PEG-Prom luciferase reporter, overnight, run 2, dose range 1, at 100 µM (top of the series) unless noted
Rat fibroblasts (CREF) [3] = details: CREF/GAPDH counter-screens; run 1, dose range 1, at 100 µM (top of the series)
Rat fibroblasts (CREF) [4] = details: CREF/GAPDH counter-screens; run 2, dose range 1, at 100 µM (top of the series)

Chain of PEG-3 (Q6IN02 whole entry, looked up): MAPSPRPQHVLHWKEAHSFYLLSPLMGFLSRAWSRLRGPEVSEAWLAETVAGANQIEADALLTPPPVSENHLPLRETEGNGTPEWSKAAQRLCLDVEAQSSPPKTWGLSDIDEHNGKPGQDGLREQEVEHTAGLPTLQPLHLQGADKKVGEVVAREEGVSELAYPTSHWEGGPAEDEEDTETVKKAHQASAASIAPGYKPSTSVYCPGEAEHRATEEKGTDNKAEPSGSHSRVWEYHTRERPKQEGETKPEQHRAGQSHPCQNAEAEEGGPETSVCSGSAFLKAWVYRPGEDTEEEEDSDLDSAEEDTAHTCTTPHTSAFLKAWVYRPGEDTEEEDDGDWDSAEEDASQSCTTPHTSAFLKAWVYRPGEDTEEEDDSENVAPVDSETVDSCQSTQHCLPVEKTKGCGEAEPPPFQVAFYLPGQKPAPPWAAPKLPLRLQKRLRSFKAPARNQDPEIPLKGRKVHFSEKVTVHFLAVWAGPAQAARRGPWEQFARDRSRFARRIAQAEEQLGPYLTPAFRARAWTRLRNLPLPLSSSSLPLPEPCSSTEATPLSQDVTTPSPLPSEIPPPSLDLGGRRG

COc1cccc(/C=N/NC(=O)c2ccc(-c3ccccc3)cc2)c1O showed an inhibition (PEG-3 [1]) of 81%, an inhibition (PEG-3 [2]) of 79.7% and an inhibition (Rat fibroblasts (CREF) [3]) of 69.8%. For the same molecule, the inhibition (Rat fibroblasts (CREF) [4]) was 67.6%.

CN(C)c1c([N+](=O)[O-])cc(N2C(=O)C=CC2=O)cc1[N+](=O)[O-] showed an inhibition (PEG-3 [1]) of 102%, an inhibition (PEG-3 [2]) of 102% and an inhibition (Rat fibroblasts (CREF) [3]) of 101%. It also gave an inhibition (Rat fibroblasts (CREF) [4]) of 100%.

O=C(NC(=O)c1ccccc1)Nc1ccccn1 showed an inhibition (PEG-3 [1]) of 98.8%, an inhibition (PEG-3 [2]) of 94% and an inhibition (Rat fibroblasts (CREF) [3]) of 95.3%. The inhibition (Rat fibroblasts (CREF) [4]) was 96.8%.

Work on CC(C)CC1C(=O)N(Cc2cn(Cc3ccco3)nn2)CCS(=O)(=O)N1Cc1ccc(-c2ccc(F)cc2)cc1 (stereo not drawn) yielded an inhibition (PEG-3 [1]) of 39%, an inhibition (PEG-3 [2]) of 30.4% and an inhibition (Rat fibroblasts (CREF) [3]) of 96.8%. The inhibition (Rat fibroblasts (CREF) [4]) was 100%.

Work on O=C(N/N=C/c1sc(N2CCOCC2)nc1-c1ccccc1)c1cccc(S(=O)(=O)N2CCCC2)c1 yielded an inhibition (PEG-3 [1]) of 63.5%, an inhibition (PEG-3 [2]) of 53.5% and an inhibition (Rat fibroblasts (CREF) [3]) of -19%. For the same molecule, the inhibition (Rat fibroblasts (CREF) [4]) was 87.5%.

For O=C(Nc1nc2cc3c(cc2s1)OCO3)C1=COCCO1, the inhibition (PEG-3 [1]) was 88.1%, the inhibition (PEG-3 [2]) was 94% and the inhibition (Rat fibroblasts (CREF) [3]) was 93.7%. The inhibition (Rat fibroblasts (CREF) [4]) was 94%.

Molecule CCOc1ccc2c(ccc(/C=C/c3cc(C)c4cccnc4c3O)[n+]2C)c1 has an inhibition (PEG-3 [1]) of 101%, an inhibition (PEG-3 [2]) of 99.4% and an inhibition (Rat fibroblasts (CREF) [3]) of 98.8%. It also gave an inhibition (Rat fibroblasts (CREF) [4]) of 98.5%.

Cc1ccc(NC(=S)NC(=O)c2ccc(F)cc2)cc1S(=O)(=O)Nc1ccccc1Cl gave an inhibition (PEG-3 [1]) of 70.7%, an inhibition (PEG-3 [2]) of 36.1% and an inhibition (Rat fibroblasts (CREF) [3]) of -12%. For the same molecule, the inhibition (Rat fibroblasts (CREF) [4]) was 91.7%.

Molecule Cc1cc(Br)ccc1NC(=O)CNC(=O)Cn1ncc(Cl)c(Cl)c1=O has an inhibition (PEG-3 [1]) of 99.8%, an inhibition (PEG-3 [2]) of 94.5% and an inhibition (Rat fibroblasts (CREF) [3]) of 48.9%. The inhibition (Rat fibroblasts (CREF) [4]) was 96.9%.

Molecule CN(C)c1ccc(/C=C2\SC(=O)N(CCc3nnc(N)s3)C2=O)cc1 has an inhibition (PEG-3 [1]) of 62%, an inhibition (PEG-3 [2]) of 77.4% and an inhibition (Rat fibroblasts (CREF) [3]) of 83%. For the same molecule, the inhibition (Rat fibroblasts (CREF) [4]) was 82.3%.

CN(C)c1ccc(/C=C/c2ccc3ccccc3n2)cc1 showed an inhibition (PEG-3 [1]) of 96.6%, an inhibition (PEG-3 [2]) of 96% and an inhibition (Rat fibroblasts (CREF) [3]) of 96.6%. For the same molecule, the inhibition (Rat fibroblasts (CREF) [4]) was 95.8%.

O=C(CCl)N1c2ccccc2Sc2ccc3ccccc3c21 was tested, and the inhibition (PEG-3 [1]) was 99.4%, the inhibition (PEG-3 [2]) was 101% and the inhibition (Rat fibroblasts (CREF) [3]) was 99.4%. The inhibition (Rat fibroblasts (CREF) [4]) was 99.6%.
